Assays:
Experiment in all cases: DAPPL (digital affinity profiling via proximity ligation, sequencing); 10 mM Tris-HCl pH 7.5, 50 mM NaCl, 1 mM DTT, 4% glycerol, room temperature, 30 min; GST-TFs on glutathione beads, 16-mer random dsDNA library, 0.1% formaldehyde crosslink after washing; high values mean tight binding
FEV = target: T1, FEV (Homo sapiens, UniProt Q99581 1-238); details: protein: recombinant; tags: N-terminal GST; dsDNA, one strand shown
T1 sequence: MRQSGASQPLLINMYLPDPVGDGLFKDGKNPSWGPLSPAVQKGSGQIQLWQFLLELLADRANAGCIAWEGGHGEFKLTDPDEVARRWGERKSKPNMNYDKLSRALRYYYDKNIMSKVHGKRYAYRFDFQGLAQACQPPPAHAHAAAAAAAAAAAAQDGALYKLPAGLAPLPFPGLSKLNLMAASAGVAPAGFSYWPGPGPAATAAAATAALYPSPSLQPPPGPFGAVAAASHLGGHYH
In short: (§1)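 Yeast served to express human transcription factors as GST fusions, which were then captured on glutathione beads and labelled with DNA barcodes. Pooled with a tag-only sample, they were incubated with 200 nmole of a 16-mer random double-stranded DNA library for 30 min at room temperature in Tris/NaCl/DTT/glycerol buffer, washed, crosslinked with 0.1% formaldehyde, ligated by proximity, amplified by PCR and sequenced. Dividing each hexamer's read frequency for a factor by its frequency for the tag-only sample gives the binding signal.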

ETV5 = ETV5 (Homo sapiens, UniProt P41161 1-510); details: protein: recombinant; tags: N-terminal GST; dsDNA, one strand shown
In short: as §1

HSF1 = HSF1 (Homo sapiens, UniProt Q00613 1-529); details: protein: recombinant; tags: N-terminal GST; chain copies: 3; dsDNA, one strand shown
In short: as §1

SPIC = target: T2, SPIC (Homo sapiens, UniProt Q8N5J4 1-248); details: protein: recombinant; tags: N-terminal GST; dsDNA, one strand shown
T2 sequence: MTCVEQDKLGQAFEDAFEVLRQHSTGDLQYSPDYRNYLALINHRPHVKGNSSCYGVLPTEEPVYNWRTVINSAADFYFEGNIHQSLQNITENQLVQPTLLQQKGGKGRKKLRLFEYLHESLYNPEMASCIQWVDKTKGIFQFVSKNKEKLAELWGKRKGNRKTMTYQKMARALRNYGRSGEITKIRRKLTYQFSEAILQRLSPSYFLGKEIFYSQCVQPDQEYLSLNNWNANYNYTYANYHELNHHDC
In short: as §1

ELF4 = ELF4 (Homo sapiens, UniProt Q99607 1-663); details: protein: recombinant; tags: N-terminal GST; dsDNA, one strand shown
In short: as §1

ELK4 = target: T3, ELK4 (Homo sapiens, UniProt P28324-2 1-405); details: protein: recombinant; tags: N-terminal GST; dsDNA, one strand shown
T3 sequence: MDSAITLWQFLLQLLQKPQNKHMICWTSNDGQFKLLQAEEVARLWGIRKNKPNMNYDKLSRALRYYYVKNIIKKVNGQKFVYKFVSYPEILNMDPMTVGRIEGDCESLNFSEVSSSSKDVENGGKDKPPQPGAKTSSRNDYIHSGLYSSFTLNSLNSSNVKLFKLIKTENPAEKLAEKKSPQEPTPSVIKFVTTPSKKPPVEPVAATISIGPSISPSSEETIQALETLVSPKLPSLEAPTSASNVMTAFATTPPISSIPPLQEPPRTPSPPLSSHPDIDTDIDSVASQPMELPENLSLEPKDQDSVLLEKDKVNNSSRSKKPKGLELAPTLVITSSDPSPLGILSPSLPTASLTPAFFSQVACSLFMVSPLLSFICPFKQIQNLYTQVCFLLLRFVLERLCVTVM
In short: as §1

ETV2 = target: T4, ETV2 (Homo sapiens, UniProt O00321 1-342); details: protein: recombinant; tags: N-terminal GST; dsDNA, one strand shown
T4 sequence: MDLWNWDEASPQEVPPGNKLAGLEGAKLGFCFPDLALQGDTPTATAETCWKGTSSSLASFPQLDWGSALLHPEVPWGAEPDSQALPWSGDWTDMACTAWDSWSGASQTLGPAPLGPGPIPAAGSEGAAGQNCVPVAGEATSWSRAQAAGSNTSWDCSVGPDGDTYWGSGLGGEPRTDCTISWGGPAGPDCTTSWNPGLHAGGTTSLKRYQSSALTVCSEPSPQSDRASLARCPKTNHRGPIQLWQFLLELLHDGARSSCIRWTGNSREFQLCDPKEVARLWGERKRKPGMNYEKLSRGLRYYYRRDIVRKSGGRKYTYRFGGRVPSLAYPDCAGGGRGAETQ
In short: as §1

ELF3 = target: T5, ELF3 (Homo sapiens, UniProt P78545 1-371); details: protein: recombinant; tags: N-terminal GST; dsDNA, one strand shown
T5 sequence: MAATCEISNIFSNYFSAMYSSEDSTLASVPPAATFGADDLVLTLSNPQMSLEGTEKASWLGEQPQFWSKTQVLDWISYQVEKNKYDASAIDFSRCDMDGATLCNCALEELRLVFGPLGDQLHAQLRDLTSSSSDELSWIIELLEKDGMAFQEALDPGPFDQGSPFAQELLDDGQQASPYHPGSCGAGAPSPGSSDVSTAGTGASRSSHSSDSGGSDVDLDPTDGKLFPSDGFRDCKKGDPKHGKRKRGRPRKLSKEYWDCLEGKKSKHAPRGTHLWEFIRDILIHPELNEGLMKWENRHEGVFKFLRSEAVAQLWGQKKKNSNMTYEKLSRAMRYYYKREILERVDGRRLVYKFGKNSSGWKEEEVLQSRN
In short: as §1

ERF = target: T6, ERF (Homo sapiens, UniProt P50548 1-548); details: protein: recombinant; tags: N-terminal GST; dsDNA, one strand shown
T6 sequence: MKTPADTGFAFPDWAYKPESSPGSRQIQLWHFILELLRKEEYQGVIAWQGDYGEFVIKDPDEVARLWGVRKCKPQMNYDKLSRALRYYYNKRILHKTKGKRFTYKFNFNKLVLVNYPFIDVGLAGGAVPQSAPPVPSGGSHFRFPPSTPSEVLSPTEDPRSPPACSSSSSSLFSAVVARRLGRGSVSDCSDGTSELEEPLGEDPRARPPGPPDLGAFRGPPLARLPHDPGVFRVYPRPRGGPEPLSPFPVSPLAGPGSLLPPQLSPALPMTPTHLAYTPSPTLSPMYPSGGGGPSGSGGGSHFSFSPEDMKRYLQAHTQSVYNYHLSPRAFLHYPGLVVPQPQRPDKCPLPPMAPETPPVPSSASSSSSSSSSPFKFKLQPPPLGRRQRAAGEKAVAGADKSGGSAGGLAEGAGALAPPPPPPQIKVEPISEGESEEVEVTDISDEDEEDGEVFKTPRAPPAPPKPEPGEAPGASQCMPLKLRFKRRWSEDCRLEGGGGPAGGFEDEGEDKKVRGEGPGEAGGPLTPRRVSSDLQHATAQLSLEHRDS
In short: as §1

ETV3L = target: T7, ETV3L (Homo sapiens, UniProt Q6ZN32 1-361); details: protein: recombinant; tags: N-terminal GST; dsDNA, one strand shown
T7 sequence: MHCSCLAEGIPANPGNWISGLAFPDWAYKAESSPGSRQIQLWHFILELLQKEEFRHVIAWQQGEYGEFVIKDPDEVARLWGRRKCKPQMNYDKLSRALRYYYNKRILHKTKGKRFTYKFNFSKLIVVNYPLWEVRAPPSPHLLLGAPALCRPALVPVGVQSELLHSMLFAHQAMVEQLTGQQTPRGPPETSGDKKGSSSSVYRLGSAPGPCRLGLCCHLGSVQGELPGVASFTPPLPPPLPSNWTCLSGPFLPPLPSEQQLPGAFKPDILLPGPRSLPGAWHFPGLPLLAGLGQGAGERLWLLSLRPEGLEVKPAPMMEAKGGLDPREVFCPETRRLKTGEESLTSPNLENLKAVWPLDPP
In short: as §1

ETS2 = target: T8, ETS2 (Homo sapiens, UniProt P15036 1-469); details: protein: recombinant; tags: N-terminal GST; dsDNA, one strand shown
T8 sequence: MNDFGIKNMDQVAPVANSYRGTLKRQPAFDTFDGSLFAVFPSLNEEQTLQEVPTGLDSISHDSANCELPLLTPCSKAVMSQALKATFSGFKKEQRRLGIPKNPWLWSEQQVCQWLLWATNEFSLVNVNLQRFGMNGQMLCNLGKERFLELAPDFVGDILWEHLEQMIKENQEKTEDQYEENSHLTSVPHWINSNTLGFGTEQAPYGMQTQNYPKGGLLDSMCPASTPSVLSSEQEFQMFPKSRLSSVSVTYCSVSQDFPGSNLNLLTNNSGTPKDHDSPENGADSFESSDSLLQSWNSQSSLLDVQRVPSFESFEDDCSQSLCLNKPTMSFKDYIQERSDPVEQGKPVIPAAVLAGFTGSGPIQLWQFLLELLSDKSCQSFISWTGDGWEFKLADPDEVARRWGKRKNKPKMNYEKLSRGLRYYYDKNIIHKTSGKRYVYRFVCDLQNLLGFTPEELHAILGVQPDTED
In short: as §1

SPDEF = target: T9, SPDEF (Homo sapiens, UniProt O95238 1-335); details: protein: recombinant; tags: N-terminal GST; dsDNA, one strand shown
T9 sequence: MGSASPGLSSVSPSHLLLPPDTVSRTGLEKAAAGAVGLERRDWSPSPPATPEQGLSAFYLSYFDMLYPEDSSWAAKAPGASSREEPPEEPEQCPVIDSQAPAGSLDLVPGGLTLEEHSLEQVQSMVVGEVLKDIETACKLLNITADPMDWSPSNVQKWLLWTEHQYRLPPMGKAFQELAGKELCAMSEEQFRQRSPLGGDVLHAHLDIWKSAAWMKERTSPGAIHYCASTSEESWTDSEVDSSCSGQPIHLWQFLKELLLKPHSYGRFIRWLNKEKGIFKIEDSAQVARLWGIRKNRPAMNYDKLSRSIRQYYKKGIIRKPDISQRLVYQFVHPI
In short: as §1

ETV7 = target: T10, ETV7 (Homo sapiens, UniProt Q9Y603 1-341); details: protein: recombinant; tags: N-terminal GST; dsDNA, one strand shown
T10 sequence: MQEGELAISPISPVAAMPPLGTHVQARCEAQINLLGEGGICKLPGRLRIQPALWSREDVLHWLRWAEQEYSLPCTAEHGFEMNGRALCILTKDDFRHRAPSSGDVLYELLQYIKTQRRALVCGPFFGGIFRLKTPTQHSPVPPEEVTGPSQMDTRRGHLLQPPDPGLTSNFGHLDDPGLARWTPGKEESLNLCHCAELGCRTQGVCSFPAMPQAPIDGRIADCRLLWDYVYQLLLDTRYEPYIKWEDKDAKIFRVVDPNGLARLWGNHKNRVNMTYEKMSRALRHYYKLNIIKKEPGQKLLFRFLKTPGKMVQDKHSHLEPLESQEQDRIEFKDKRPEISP
In short: as §1

ELF5 = target: T11, ELF5 (Homo sapiens, UniProt Q9UKW6-2 1-255); details: protein: recombinant; tags: N-terminal GST; dsDNA, one strand shown
T11 sequence: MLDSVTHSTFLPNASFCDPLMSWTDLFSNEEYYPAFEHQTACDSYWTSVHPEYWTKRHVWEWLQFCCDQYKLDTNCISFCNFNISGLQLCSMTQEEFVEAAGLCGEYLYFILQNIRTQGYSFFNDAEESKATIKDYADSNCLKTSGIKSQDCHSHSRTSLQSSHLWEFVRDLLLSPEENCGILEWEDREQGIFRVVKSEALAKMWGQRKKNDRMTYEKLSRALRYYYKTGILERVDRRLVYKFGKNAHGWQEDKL
In short: as §1

ETV3 = target: T12, ETV3 (Homo sapiens, UniProt P41162-2 1-143); details: protein: recombinant; tags: N-terminal GST; dsDNA, one strand shown
T12 sequence: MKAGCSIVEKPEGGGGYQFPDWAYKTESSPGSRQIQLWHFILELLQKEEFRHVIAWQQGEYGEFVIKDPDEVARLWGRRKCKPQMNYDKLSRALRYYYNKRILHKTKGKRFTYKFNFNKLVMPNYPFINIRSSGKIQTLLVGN
In short: as §1

ETV6 = ETV6 (Homo sapiens, UniProt P41212 1-452); details: protein: recombinant; tags: N-terminal GST; dsDNA, one strand shown
In short: as §1

ETV1 = ETV1 (Homo sapiens, UniProt P50549 1-477); details: protein: recombinant; tags: N-terminal GST; dsDNA, one strand shown
In short: as §1

Sequence of ETV5 (P41161 whole entry): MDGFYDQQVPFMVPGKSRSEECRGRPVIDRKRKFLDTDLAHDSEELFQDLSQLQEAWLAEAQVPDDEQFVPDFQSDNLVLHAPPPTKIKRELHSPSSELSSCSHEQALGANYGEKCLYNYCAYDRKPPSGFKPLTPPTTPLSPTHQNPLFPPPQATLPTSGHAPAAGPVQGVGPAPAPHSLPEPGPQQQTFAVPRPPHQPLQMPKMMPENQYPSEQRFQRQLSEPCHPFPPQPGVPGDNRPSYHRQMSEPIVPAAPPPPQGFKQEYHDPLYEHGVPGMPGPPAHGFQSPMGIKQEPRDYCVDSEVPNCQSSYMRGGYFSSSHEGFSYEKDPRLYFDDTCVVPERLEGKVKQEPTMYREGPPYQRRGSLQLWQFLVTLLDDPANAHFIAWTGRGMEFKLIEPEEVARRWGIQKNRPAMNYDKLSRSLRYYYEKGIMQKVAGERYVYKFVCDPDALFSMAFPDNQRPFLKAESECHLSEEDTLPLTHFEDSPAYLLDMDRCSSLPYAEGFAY
Sequence of ELF4 (Q99607 whole entry): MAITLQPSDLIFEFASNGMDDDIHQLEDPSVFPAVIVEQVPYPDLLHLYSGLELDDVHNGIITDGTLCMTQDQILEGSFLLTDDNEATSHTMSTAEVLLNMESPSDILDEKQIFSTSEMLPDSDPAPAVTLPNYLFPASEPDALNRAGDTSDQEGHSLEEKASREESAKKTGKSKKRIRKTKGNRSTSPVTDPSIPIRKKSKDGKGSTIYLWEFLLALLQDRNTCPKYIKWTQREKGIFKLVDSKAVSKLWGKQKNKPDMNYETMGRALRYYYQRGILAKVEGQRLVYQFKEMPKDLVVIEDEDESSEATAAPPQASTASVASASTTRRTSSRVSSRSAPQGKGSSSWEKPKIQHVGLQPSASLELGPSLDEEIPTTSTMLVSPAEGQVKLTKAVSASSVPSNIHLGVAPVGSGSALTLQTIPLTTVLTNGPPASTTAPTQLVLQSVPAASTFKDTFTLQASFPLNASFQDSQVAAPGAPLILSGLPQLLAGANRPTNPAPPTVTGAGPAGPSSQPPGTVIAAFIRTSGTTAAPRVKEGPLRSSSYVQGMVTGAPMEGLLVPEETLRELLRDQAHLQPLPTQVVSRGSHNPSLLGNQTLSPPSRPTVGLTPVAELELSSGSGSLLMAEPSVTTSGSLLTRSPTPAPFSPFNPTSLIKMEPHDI
Sequence of HSF1 (Q00613 whole entry): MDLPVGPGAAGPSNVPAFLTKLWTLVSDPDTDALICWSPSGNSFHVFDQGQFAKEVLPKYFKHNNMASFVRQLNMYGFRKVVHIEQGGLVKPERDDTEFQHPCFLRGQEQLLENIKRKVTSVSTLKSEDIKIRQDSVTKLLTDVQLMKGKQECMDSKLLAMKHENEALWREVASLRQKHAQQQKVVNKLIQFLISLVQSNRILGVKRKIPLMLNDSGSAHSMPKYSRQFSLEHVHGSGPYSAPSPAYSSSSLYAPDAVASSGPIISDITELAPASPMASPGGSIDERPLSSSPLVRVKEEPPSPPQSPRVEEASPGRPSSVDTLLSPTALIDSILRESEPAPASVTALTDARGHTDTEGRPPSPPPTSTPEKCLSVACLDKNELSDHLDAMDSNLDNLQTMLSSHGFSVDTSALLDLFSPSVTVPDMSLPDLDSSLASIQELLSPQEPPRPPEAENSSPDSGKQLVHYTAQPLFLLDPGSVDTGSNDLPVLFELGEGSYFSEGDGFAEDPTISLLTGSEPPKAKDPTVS
Sequence of ETV6 (P41212 whole entry): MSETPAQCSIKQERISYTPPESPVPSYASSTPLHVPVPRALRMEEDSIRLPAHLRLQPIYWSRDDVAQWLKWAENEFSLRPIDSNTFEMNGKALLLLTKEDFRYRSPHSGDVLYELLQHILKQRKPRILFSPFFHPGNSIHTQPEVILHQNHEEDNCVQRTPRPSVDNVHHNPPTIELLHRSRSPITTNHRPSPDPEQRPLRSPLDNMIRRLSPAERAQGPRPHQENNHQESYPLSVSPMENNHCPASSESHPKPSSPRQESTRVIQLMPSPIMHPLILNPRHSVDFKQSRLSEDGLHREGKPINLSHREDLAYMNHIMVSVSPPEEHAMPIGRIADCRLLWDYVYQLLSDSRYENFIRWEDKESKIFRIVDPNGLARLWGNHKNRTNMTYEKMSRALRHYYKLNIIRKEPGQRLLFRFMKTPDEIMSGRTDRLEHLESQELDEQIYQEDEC
Sequence of ETV1 (P50549 whole entry): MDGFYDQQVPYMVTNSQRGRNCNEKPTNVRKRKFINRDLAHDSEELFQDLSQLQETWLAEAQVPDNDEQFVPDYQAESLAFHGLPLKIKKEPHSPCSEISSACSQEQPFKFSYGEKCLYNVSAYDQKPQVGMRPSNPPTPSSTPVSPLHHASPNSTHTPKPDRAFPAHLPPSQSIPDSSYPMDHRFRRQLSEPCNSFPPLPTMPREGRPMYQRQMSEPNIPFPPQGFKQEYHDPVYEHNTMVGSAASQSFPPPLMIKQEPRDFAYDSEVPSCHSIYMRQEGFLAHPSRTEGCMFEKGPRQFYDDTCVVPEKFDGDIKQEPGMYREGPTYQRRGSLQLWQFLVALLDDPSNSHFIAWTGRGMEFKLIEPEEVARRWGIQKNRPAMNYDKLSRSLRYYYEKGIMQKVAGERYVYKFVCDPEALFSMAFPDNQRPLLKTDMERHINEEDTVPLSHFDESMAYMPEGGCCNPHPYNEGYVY

Row | Sequence | binding signal (FEV) | binding signal (ETV5) | binding signal (HSF1) | binding signal (SPIC) | binding signal (ELF4) | binding signal (ELK4) | binding signal (ETV2) | binding signal (ELF3) | binding signal (ERF) | binding signal (ETV3L) | binding signal (ETS2) | binding signal (SPDEF) | binding signal (ETV7) | binding signal (ELF5) | binding signal (ETV3) | binding signal (ETV6) | binding signal (ETV1)
1 | CTGGGT | 1.06 fold enrichment (6-mer frequency, TF over GST control) | 1.05 fold enrichment (6-mer frequency, TF over GST control) | 1.04 fold enrichment (6-mer frequency, TF over GST control) | 1.17 fold enrichment (6-mer frequency, TF over GST control) | 1.13 fold enrichment (6-mer frequency, TF over GST control) | 1.2 fold enrichment (6-mer frequency, TF over GST control) | 1.22 fold enrichment (6-mer frequency, TF over GST control) | 1.12 fold enrichment (6-mer frequency, TF over GST control) | 1.07 fold enrichment (6-mer frequency, TF over GST control) | 1.18 fold enrichment (6-mer frequency, TF over GST control) | 1.09 fold enrichment (6-mer frequency, TF over GST control) | 1.08 fold enrichment (6-mer frequency, TF over GST control) | 1.1 fold enrichment (6-mer frequency, TF over GST control) | 1.07 fold enrichment (6-mer frequency, TF over GST control) | 1.07 fold enrichment (6-mer frequency, TF over GST control) | 1.09 fold enrichment (6-mer frequency, TF over GST control) | 
2 | TCCACG |  | 1.04 fold enrichment (6-mer frequency, TF over GST control) | 1.15 fold enrichment (6-mer frequency, TF over GST control) | 1.15 fold enrichment (6-mer frequency, TF over GST control) | 1.13 fold enrichment (6-mer frequency, TF over GST control) | 1.13 fold enrichment (6-mer frequency, TF over GST control) | 1.3 fold enrichment (6-mer frequency, TF over GST control) | 1.02 fold enrichment (6-mer frequency, TF over GST control) | 1.03 fold enrichment (6-mer frequency, TF over GST control) | 1.18 fold enrichment (6-mer frequency, TF over GST control) | 1.09 fold enrichment (6-mer frequency, TF over GST control) | 1.1 fold enrichment (6-mer frequency, TF over GST control) | 1.06 fold enrichment (6-mer frequency, TF over GST control) | 1.04 fold enrichment (6-mer frequency, TF over GST control) | 1.01 fold enrichment (6-mer frequency, TF over GST control) | 1.06 fold enrichment (6-mer frequency, TF over GST control) | 1.08 fold enrichment (6-mer frequency, TF over GST control)

From PMC7862700, “An all-to-all approach to the identification of sequence-specific readers for epigenetic DNA modifications on cytosine”
